Paper PMC4336329 (PLoS ONE, 2015)
The whole screen tested about 310,000 compounds, of which about 2,200 (0.71%) showed an effect of 50% or more. The effect is printed as a negative number. What follows is part of a selection rich in strong results, with near analogues and random picks from the rest.

Each compound was assayed against human ether-à-go-go-related gene (hERG) potassium channel (human, UniProt Q12809) (assay: primary screen, population patch clamp on CHO cells stably expressing hERG; higher = less effect of the substance).
Chain of human ether-à-go-go-related gene (hERG) potassium channel (Q12809 whole entry, looked up): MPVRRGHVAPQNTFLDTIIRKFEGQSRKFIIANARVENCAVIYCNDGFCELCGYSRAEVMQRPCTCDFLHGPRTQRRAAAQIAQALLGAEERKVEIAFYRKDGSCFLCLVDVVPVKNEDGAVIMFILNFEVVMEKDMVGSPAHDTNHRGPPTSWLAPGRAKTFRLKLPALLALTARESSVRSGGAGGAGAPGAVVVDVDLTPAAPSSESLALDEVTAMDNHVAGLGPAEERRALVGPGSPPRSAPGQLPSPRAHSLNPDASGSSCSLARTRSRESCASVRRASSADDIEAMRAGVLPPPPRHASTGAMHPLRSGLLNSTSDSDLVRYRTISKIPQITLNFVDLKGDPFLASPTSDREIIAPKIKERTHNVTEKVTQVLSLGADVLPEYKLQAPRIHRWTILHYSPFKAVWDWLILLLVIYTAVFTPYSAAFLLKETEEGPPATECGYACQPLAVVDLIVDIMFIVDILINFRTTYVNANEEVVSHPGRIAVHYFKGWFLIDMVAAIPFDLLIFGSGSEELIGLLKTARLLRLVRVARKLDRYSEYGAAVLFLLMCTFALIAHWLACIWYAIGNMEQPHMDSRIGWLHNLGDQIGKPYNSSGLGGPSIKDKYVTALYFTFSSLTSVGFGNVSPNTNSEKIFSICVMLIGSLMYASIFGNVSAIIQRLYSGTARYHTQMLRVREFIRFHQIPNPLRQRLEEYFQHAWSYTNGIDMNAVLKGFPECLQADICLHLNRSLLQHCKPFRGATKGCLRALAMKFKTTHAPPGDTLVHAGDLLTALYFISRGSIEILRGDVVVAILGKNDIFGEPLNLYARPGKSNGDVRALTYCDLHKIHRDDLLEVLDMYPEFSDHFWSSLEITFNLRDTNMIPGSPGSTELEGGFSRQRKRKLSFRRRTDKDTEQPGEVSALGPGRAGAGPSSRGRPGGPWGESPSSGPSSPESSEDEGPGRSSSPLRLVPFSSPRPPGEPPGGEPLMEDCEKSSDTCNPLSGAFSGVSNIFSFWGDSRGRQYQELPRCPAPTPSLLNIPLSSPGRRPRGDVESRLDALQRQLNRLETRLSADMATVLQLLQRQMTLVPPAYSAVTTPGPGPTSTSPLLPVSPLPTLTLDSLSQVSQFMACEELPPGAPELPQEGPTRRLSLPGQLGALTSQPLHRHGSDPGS

| Structure (SMILES) | hERG current change (%, negative = inhibition) at 1uM [%] |
| --- | --- |
| COc1ccc(CN2CCN(Cc3ccc(C(F)(F)F)cc3)CC2)cc1.O=C(O)C(=O)O | -24.5 |
| COc1ccc(N(CC(=O)NCc2ccc(Cl)cc2)S(=O)(=O)c2c(C)n[nH]c2C)cc1 | 1.42 |
| COCCCn1c(SCC(=O)NCc2ccccc2)nc2ccccc2c1=O | -8.03 |
| COc1ccc(CCNC(=O)c2cc3c(=O)n4ccccc4nc3n(Cc3ccco3)c2=N)cc1OC | -74.3 |
| COc1ccccc1OCC(=O)N1CCC2(CC1)CC(=O)c1ccccc1O2 | -4.96 |
| Cn1ccnc1SCC(=O)Nc1cc(C(F)(F)F)ccc1N1CCOCC1 | -0.591 |
| COc1ccc(NC(=O)Nc2nnc(-c3ccco3)s2)cc1 | 12.3 |
| CSC1=N/C(=C\c2ccccc2Cl)C(=O)N1N(C)C | 1.86 |
| O=C1OC(NC(=O)c2ccccc2)C(n2cc(CO)nn2)=C1Cl (centres unmarked) | -3.22 |
| Cc1ccc(C(=O)N/C(=C/c2ccc(C(C)C)cc2)C(=O)NCCCN2CCOCC2)cc1 | -22 |
| COc1ccc2c(c1)C=C(C(=O)OCc1cccnc1)CO2 | 10.4 |
| C=CCc1ccc(OCC(O)CN2CCC(Cc3ccccc3)CC2)c(OC)c1.Cl (centres unmarked) | -75 |
| COc1ccccc1C(=O)Nc1nnc(-c2ccco2)s1 | 13.9 |
| C=CCOc1ccccc1CN1CCCCCC1 | 11.6 |
| Cc1ccc(C)c(CSc2ccc3nnc(-c4ccccn4)n3n2)c1 | -54.3 |
| CO/N=C/c1ccc(N2CCN(C(=O)c3ccc(Cl)cc3Cl)CC2)c([N+](=O)[O-])c1 | -18.5 |
| C/C=C(\C)C(=O)NCCN1C2=NC[C@H](C(C)C)N2C[C@@H]1Cc1ccc(OC)cc1 | -46.6 |
| O=C(CCNC(=O)c1ccccc1Cl)NCC1CCCO1 (centres unmarked) | -9.04 |
| CC(C)CN1CCC(=O)N([C@H](CSc2ccc(Br)cc2)c2ccccc2)CC1 | -21.5 |
| COc1ccc2nc(SCC(=O)Nc3ccc(S(=O)(=O)N4CCCC4)cc3)c(C#N)cc2c1 | -3.01 |
| COc1ccc(C(CCNCc2ccccc2)c2ccc(F)cc2)cc1 (centres unmarked) | -17.7 |
| CC(C)Cn1c(CN(C)Cc2ccccc2)nc2c1c(=O)n(C)c(=O)n2C | -6.95 |
| Cc1cc(NC(=O)c2ccc3c(c2)C(=O)N(C)C3=O)no1 | 16.4 |

| Structure (SMILES) | hERG current change (%, negative = inhibition) at 1uM [%] |
| --- | --- |
| Cc1cccc(CN2CCCC(C(=O)c3ccc(C(F)(F)F)cc3)C2)n1 (centres unmarked) | -40 |
| O=c1cccccc1NN=C1CCCCCC1 | 14.1 |
| O=C(Nc1ccc(F)cc1)N(Cc1cccs1)Cc1cc2cc3c(cc2[nH]c1=O)OCO3 | 16.6 |
| Cl.NS(=O)(=O)c1ccc(CCNCc2ccccc2OCc2ccc(F)cc2)cc1 | -21.5 |
| c1ccc(CCCN2CCOCC2)cc1 | 22.1 |
| CCOc1ccc(CN2CCN(Cc3c[nH]c4ccccc34)CC2)cc1.O=C(O)C(=O)O | -85.8 |
| O=C(NCC(=O)N1CCCCCC1)c1ccc(OC(F)F)cc1 | 10.4 |
| CCOC(=O)c1c(NC(=S)Nc2ccccc2)sc2c1CCCCC2 | 12.8 |
| Cc1c(Cl)c([N+](=O)[O-])nn1CCCC(=O)Nc1cc(Cl)ccc1Cl | -10.9 |
| Cc1ccc(C(=O)N/C(=C\c2sccc2C)C(=O)NCc2ccncc2)cc1 | -1.07 |
| COC(=O)/C=C\C(=O)Nc1cccc([N+](=O)[O-])c1 | 8.24 |
| Cc1ccc(C(OCC(O)CN2CCCCC2CO)c2ccccc2)cc1 (centres unmarked) | -39.7 |
| OCCC1CN(Cc2cccc3nccnc23)CCN1Cc1ccc(F)c(F)c1 (centres unmarked) | -11.8 |
| CN(C)CCCN(C(=O)c1cccs1)c1nc(-c2ccccc2)cs1 | -50.7 |
| COc1ccc(CC2(CO)CCN(Cc3cnn(-c4ccc(F)cc4)c3)CC2)cc1 | -79.2 |
| O=C(NCCc1ccccc1)/C(=C\c1ccc([N+](=O)[O-])cc1)NC(=O)c1ccccc1 | 3.17 |
| O=C(Nc1ccc(Cl)cc1)N(CCCN1CCOCC1)Cc1cccs1 | -55 |
| COc1ccc(OC)c(NC(=O)CN2CCC(NC(=O)c3ccccc3C)CC2)c1 | -4.31 |
| Cc1cccc(Nc2nc(N)nc(CN3CCN(Cc4ccc5c(c4)OCO5)CC3)n2)c1 | -74.3 |
| COc1ccc(OC)c(C(=O)c2coc3ccc(O)c(CN4CCOCC4)c23)c1 | -6.28 |
| COCCCNS(=O)(=O)c1ccc2c(c1)OCCO2 | 5.7 |
| Cc1ccc(C(=O)N/C(=C\c2ccc(F)cc2)C(=O)NCc2ccncc2)cc1 | -81.2 |
| CCO/C=C/C(O)(CNC(=O)COc1ccccc1F)C(F)(F)F (centres unmarked) | 19.8 |

| Structure (SMILES) | hERG current change (%, negative = inhibition) at 1uM [%] |
| --- | --- |
| Cc1ccc(C)c(COc2coc(CN3CCN(C(=O)c4ccco4)CC3)cc2=O)c1 | -95.9 |
| C1CCN(c2nc(N3CCCCC3)nc(N3CCNCC3)n2)CC1 | 2.68 |
| CN1CCN(c2nc(Nc3ccc(F)cc3)nc(Nc3ccc(F)cc3)n2)CC1 | -0.878 |
| CCCN1CCN(c2ccc([N+](=O)[O-])cc2C#N)CC1 | -57.8 |
| CCOC(=O)C1(CCc2ccccc2)CCN(Cc2ccc3c(c2)OCCO3)CC1 | -91.4 |
| CCOC(=O)C(C)Sc1nc2c(c(=O)[nH]c(=O)n2C)n1Cc1ccc(Cl)cc1 (centres unmarked) | -78.7 |
| CCN(CC1CCCO1)C(=O)c1cc(COc2ccc(OC)cc2Cl)on1 (centres unmarked) | 5.36 |
| Cc1c(C2N3CC4(C)CN2CC(C)(C3)C4=O)c2ccccc2n1C (centres unmarked) | -15.5 |
| COc1ccc(OC)c(NC(=O)C2CCCN(S(=O)(=O)c3ccc(-n4cnnn4)cc3)C2)c1 (centres unmarked) | 5.12 |
| COc1ccc(C(=O)NC(=O)NC2(C(Cl)(Cl)Cl)OCCO2)cc1 | 8.1 |
| CC(C)c1ccc(C(=O)NCCCN2CCOCC2)cc1 | 2.78 |
| CCCOc1ccc(N2CC(C(=O)NC3=NCCS3)CC2=O)cc1 (centres unmarked) | -26 |
| Cc1ccc(C(=O)Nc2cccc(-c3ccc(N4CCOCC4)nn3)c2)cc1 | 4.57 |
| O=C(Oc1ccc(-c2nccc(-c3ccccn3)n2)cc1)c1cccc(C(F)(F)F)c1 | 5.53 |
| COc1ccc(N(CC(=O)NC2CCCCC2)S(=O)(=O)c2c(C)[nH]c(=O)[nH]c2=O)cc1 | 15.2 |
| Clc1ccc2c(N3CCNCC3)ccnc2c1 | -15.4 |
| Cc1[nH]n(-c2ccccc2)c(=O)c1C=Nc1ccc(S(=O)(=O)Nc2nccs2)cc1 | 12.2 |
| COc1cccc(CN2CCN(C(=O)COc3ccc4ccccc4c3)CC2)c1 | 10.5 |
| COc1ccc(/C=C(\NC(=O)c2ccc(C)cc2)C(=O)NCCCN2CCOCC2)cc1OC | 14.1 |
| Cn1c(CSCc2ccccc2)nnc1SCC(=O)Nc1nccs1 | -17.6 |
| Cc1ccc(C(=O)NC(=S)N(C)C2CCCCC2)cc1 | 6.79 |
| COCCCNC(=O)CCc1nc2cccnc2n1Cc1ccccc1 | -11.9 |
| COc1cc(Nc2c3c(nc4ccccc24)CCC3)cc(OC)c1OC | -19.4 |

| Structure (SMILES) | hERG current change (%, negative = inhibition) at 1uM [%] |
| --- | --- |
| O=C(COc1ccc(Cl)cc1)Nc1ccc(Cl)cn1 | -2 |
| CCOC(=O)c1cc2cc(OCc3ccccc3)ccc2nc1C | 8.83 |
| COc1ccc(-[n+]2c(-c3ccccc3)cc(-c3ccc(C)cc3)cc2-c2ccccc2)cc1.[O-][Cl+3]([O-])([O-])[O-] | -52 |
| CCOC(=O)CSc1nc(CC)nc2ccccc12 | 4.2 |
| CCCCOc1ccc(NC(=O)CN2CCN(Cc3ccccc3)CC2)cc1 | 1.72 |
| Cc1cc(C)nc(SCc2ccc([N+](=O)[O-])cc2)n1 | 6.29 |
| CCOC(=O)C(CC)Sc1nc2c(c(=O)[nH]c(=O)n2C)n1CCc1ccccc1 (centres unmarked) | -30.9 |
| COc1ccc(CNC(=O)C2CSC(c3ccc(OC)cc3)N2C(C)=O)cc1 (centres unmarked) | 5.4 |
| C=CCSc1nnc(Cn2c(=O)sc3ccccc32)n1C | -6.54 |
| O=C(NCc1ccccc1)C(c1ccco1)N(C(=O)c1csnn1)C1CC1 (centres unmarked) | 11.6 |
| CCCN1CCC(=O)N([C@H](CSc2ccccc2)c2ccccc2)CC1 | -82.2 |
| COc1cc(CN2CCC(C)CC2)ccc1OCc1ccccc1.O=C(O)C(=O)O | -3.21 |
| CC(=O)N1C[C@H](O)C[C@H]1C(=O)O | -19 |
| CC(C)[C@H](NS(=O)(=O)c1ccccc1)C(=O)OCn1nnc2ccccc2c1=O | 4.31 |
| COc1ccc(Cl)cc1C(=O)N1CCC2(CC1)CC(=O)c1ccccc1O2 | -71.7 |
| CCN(C(=O)CSc1nc2cc(Cl)ccc2c(=O)n1Cc1ccco1)C1CCS(=O)(=O)C1 (centres unmarked) | -70.2 |
| CCC(C)Nc1nc(-c2ccccn2)nc2ccccc12 (centres unmarked) | -11.6 |
| CC(C)C[C@@H](COc1ccccc1)N1CCN(Cc2ccccc2)CCC1=O | -4.6 |
| CCOc1ccc(C(=O)N2CCCC2)cc1 | 10.9 |
| COc1ccc(Nc2nc(N3CCN(C)CC3)nc3ccccc23)c(OC)c1 | -76.6 |
| c1coc(-c2nnc(SCc3cn4ccccc4n3)o2)c1 | -2.53 |
| COc1ccc(C2CC(=O)C(C=NCCO)=C(O)C2)cc1OC (centres unmarked) | 13.4 |
| CCC(C)NCCCCOc1ccc(Br)cc1.O=C(O)C(=O)O (centres unmarked) | -0.232 |
